Test systems include T-47D breast; BT-549 breast; MDA-MB-435 melanoma; SW-620 colon; MCF7 breast; HCT-116 colon; HCC-2998 colon; KM12 colon.
Common to all, as to test: NCI-60 one-dose screen, 48 h (100 = growth as untreated, 0 = no growth, -100 = all killed)
Settings in all cases: 10 µM unless noted

The panel holds about 83,000 compounds, 20% with a hit somewhere; the sample as a whole holds those more often.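 Interpretation: 100, growth as untreated; towards 0, rising growth inhibition; 0, no net growth; 0 to -100, cell death. Compounds scoring below 10 were considered active.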 Unmarked numbers belong to inactive results. Activity calls are given as the source filed them.

With `COc1ccc(/C=C/C(=O)c2cccc(NS(C)(=O)=O)c2)cc1`, the growth in the assay on T-47D breast is 70.6%; with BT-549 breast it was 105%; with MDA-MB-435 melanoma it was 90%; with SW-620 colon it was 50.5%; with MCF7 breast, 50.4%; in the assay with HCT-116 colon, 21%. Besides, the growth in the assay with HCC-2998 colon is 111%; in the assay on KM12 colon, 38.5%.
Take `Nc1nc(Nc2ccccc2SSc2ccccc2Nc2nc(N)nc(-c3cccc(Cl)c3)n2)nc(-c2cccc(Cl)c2)n1`: the growth in the assay on T-47D breast is 68.9%; in the assay with BT-549 breast it was 94.3%; with MDA-MB-435 melanoma it was 101%; in the assay on SW-620 colon, 104%; with MCF7 breast, 82.8%; with HCT-116 colon, 90.9%. The growth in the assay with HCC-2998 colon was 110%; in the assay on KM12 colon, 77%.
As for `COc1ccc2c(c1)[n+](=O)c(C(=O)/C=C/c1cc(OC)c(OC)c(OC)c1)c(C)n2[O-]`, the growth was 60.1% in the assay on T-47D breast; 28.8% with BT-549 breast; 69.5% in the assay with MDA-MB-435 melanoma; 72.4% in the assay with SW-620 colon; 45.6% in the assay with MCF7 breast; 50.3% in the assay with HCT-116 colon. Moreover, the growth with HCC-2998 colon is 98.1%; in the assay with KM12 colon, 88.6%.
Take `COc1ccc(C2=NN(C=O)C(c3cccc(Nc4ccnc5cc(Cl)ccc45)c3)C2)cc1` (stereo not given): the growth is 25.1% in the assay with T-47D breast; 1.59% (active) with BT-549 breast; 11.7% in the assay on MDA-MB-435 melanoma; 24.8% in the assay with SW-620 colon; 15.7% in the assay on MCF7 breast; 12% in the assay on HCT-116 colon. The growth was 57.8% with HCC-2998 colon and 27.4% with KM12 colon.
Take `N#CSCC1CC(O)(c2ccccc2)C(c2ccccc2)C(c2ccc(Cl)cc2)O1` (stereo not given): the growth was -35.3% (active) in the assay on T-47D breast; -57.8% (active) in the assay on BT-549 breast; -65.2% (active) in the assay with MDA-MB-435 melanoma; -76.2% (active) with SW-620 colon; -51.5% (active) with MCF7 breast; -92.9% (active) in the assay with HCT-116 colon. Besides, the growth is -86.2% (active) with HCC-2998 colon and -96% (active) in the assay with KM12 colon.
As to `O=C1N=C(N2CCOCC2)S/C1=C\c1cn(-c2ccccc2)nc1-c1ccccc1`, the growth was 62.4% in the assay on T-47D breast; 53.8% in the assay with BT-549 breast; 65.3% in the assay on MDA-MB-435 melanoma; 98.8% in the assay on SW-620 colon; 81.5% in the assay on MCF7 breast; 64.4% in the assay with HCT-116 colon. Also, the growth with HCC-2998 colon is 100%; with KM12 colon, 96.4%.
On to `Cc1ncc(C(=O)Nc2ccc(CN3CCN(C)CC3)c(C(F)(F)F)c2)cc1C#Cc1cncc2ncccc12`, for which the growth was 83.7% with T-47D breast; 85.4% in the assay on BT-549 breast; 36.9% with MDA-MB-435 melanoma; 59.6% in the assay on SW-620 colon; 71.9% with MCF7 breast; 42.2% in the assay on HCT-116 colon. Further, the figures for the growth in the assay on HCC-2998 colon and with KM12 colon were 74.5% and 13.6%, respectively.
As for `CN1CCN(CCCCCN=c2cc3c(=O)n(CCCCCN4CCN(C)CC4)c(=O)c4c(NCCCCCN5CCN(C)CC5)cc5c(O)n(CCCCCN6CCN(C)CC6)c(=O)c2c5c4-3)CC1`, the growth was 16.5% in the assay on T-47D breast; 11.4% with BT-549 breast; -41.5% (active) with MDA-MB-435 melanoma; 21.9% in the assay on SW-620 colon; -6.01% (active) in the assay on MCF7 breast; 2.16% (active) with HCT-116 colon. In addition, the growth in the assay on HCC-2998 colon is 29.1%; in the assay with KM12 colon, 2.69% (active).
As for `Cc1ccc(-c2csc(N)n2)cc1`, the growth with T-47D breast is 92.9%; in the assay on BT-549 breast it was 93%; with MDA-MB-435 melanoma, 106%; with SW-620 colon it was 105%; with MCF7 breast, 106%; in the assay on HCT-116 colon, 99.9%. Also, the growth is 98.7% in the assay on HCC-2998 colon and 106% with KM12 colon.
On to `Cc1sc2nc(N3CCCCC3)[nH]c(=O)c2c1C`, for which the growth is 84.2% with T-47D breast; 99.1% in the assay on BT-549 breast; 103% in the assay on MDA-MB-435 melanoma; 96.2% in the assay on SW-620 colon; 96.1% in the assay on MCF7 breast; 93.2% in the assay with HCT-116 colon. The growth with HCC-2998 colon was 98%; in the assay on KM12 colon, 102%.
As to `CCOC(=O)CNC(=O)C1(NC(=O)CNC(=O)OCc2ccccc2)CCCC1`, the growth is 107% in the assay with T-47D breast; 98% with BT-549 breast; 95.6% in the assay on MDA-MB-435 melanoma; 110% with SW-620 colon; 96.6% with MCF7 breast; 101% with HCT-116 colon. Also, the figures for the growth in the assay on HCC-2998 colon and in the assay with KM12 colon were 105% and 108%, respectively.
As to `O=c1ncc(-c2ccc(C(F)(F)F)cc2)c(NC2CCCCCC2)[nH]1`, the growth in the assay on T-47D breast was 32.5%; in the assay on BT-549 breast it was 72.7%; in the assay with MDA-MB-435 melanoma, 45.3%; with SW-620 colon, 46.5%; in the assay on MCF7 breast, 40.4%; in the assay on HCT-116 colon it was 39.1%. The growth was 98.1% in the assay with HCC-2998 colon and 33.4% in the assay on KM12 colon.
As to `C[C@@H]1[C@H]2[C@H](C=C3[C@@H]4CC[C@H]5Cc6nc7c(nc6C[C@]5(C)[C@H]4C[C@@H](O)[C@@]32C)C[C@@H]2CC[C@H]3C4=C[C@@H]5O[C@@]6(CC[C@](C)(CO)O6)[C@@H](C)[C@@]5(O)[C@@]4(C)[C@H](O)C[C@@H]3[C@@]2(C)C7)O[C@]12CCC(C)(C)O2`, the growth was 7.03% (active) in the assay with T-47D breast; 3.41% (active) in the assay on BT-549 breast; 51.8% with MDA-MB-435 melanoma; 8.02% (active) in the assay with SW-620 colon; 15.5% with MCF7 breast; 9.68% (active) in the assay on HCT-116 colon. Further, the growth in the assay on HCC-2998 colon was 66.5%; in the assay on KM12 colon, 28.7%.
For the compound `NS(=O)(=O)c1cc(C2(O)NC(=O)c3ccccc32)ccc1Cl` (stereo not given), the growth is 109% in the assay on T-47D breast; 97.7% with BT-549 breast; 101% in the assay with MDA-MB-435 melanoma; 109% in the assay on SW-620 colon; 102% with MCF7 breast; 98.9% in the assay on HCT-116 colon. The growth with HCC-2998 colon was 109%; with KM12 colon, 111%.
As for `COc1c(O)cc2c(c1CC=C(C)C)OC(=O)c1c(cc(O)c(CC=C(C)C)c1O)O2`, the growth in the assay with T-47D breast was 49.3%; with BT-549 breast, 78.2%; in the assay with MDA-MB-435 melanoma, 60.3%; with SW-620 colon, 27.3%; in the assay on MCF7 breast, 10.6%; in the assay with HCT-116 colon it was 26.8%. In addition, the figures for the growth in the assay with HCC-2998 colon and in the assay on KM12 colon were 24.5% and 7.76% (active), respectively.
